JMJD2A Tudor inh – qHTS Assay for Inhibitors of JMJD2A-Tudor Domain. Lysine-specific demethylase 4A (Homo sapiens), O75164. AlphaScreen JMJD2A-Tudor / H3K4me3 peptide binding. 390,000 compounds, 4.4% hits. Potency, µM (top dose mostly 114 µM), inactives show at the highest dose activity change, negative = inhibition, actives largely listed as inhibitors; also: % is scaled to controls: 0 for no effect and ±100 for the full control effect; nearly all actives have a fitted effect of over 50% in size
BAZ2B inh – qHTS Assay for Inhibitors of BAZ2B; Bromodomain adjacent to zinc finger domain protein 2B (Homo sapiens), Q9UIF8; AlphaScreen BAZ2B-H3K14Ac peptide displacement; Potency, µM (doses to about 114 µM), without a hit: at the highest dose activity change, negative = inhibition, actives largely listed as inhibitors; 360,000 compounds, 4.4% hits; AID 504333, 2011; also: % is scaled to controls: 0 for no effect and ±100 for the full control effect; nearly all actives have a fitted effect of over 60% in size
Target sequence (Q9UIF8 whole entry, looked up, the tested form may be a part): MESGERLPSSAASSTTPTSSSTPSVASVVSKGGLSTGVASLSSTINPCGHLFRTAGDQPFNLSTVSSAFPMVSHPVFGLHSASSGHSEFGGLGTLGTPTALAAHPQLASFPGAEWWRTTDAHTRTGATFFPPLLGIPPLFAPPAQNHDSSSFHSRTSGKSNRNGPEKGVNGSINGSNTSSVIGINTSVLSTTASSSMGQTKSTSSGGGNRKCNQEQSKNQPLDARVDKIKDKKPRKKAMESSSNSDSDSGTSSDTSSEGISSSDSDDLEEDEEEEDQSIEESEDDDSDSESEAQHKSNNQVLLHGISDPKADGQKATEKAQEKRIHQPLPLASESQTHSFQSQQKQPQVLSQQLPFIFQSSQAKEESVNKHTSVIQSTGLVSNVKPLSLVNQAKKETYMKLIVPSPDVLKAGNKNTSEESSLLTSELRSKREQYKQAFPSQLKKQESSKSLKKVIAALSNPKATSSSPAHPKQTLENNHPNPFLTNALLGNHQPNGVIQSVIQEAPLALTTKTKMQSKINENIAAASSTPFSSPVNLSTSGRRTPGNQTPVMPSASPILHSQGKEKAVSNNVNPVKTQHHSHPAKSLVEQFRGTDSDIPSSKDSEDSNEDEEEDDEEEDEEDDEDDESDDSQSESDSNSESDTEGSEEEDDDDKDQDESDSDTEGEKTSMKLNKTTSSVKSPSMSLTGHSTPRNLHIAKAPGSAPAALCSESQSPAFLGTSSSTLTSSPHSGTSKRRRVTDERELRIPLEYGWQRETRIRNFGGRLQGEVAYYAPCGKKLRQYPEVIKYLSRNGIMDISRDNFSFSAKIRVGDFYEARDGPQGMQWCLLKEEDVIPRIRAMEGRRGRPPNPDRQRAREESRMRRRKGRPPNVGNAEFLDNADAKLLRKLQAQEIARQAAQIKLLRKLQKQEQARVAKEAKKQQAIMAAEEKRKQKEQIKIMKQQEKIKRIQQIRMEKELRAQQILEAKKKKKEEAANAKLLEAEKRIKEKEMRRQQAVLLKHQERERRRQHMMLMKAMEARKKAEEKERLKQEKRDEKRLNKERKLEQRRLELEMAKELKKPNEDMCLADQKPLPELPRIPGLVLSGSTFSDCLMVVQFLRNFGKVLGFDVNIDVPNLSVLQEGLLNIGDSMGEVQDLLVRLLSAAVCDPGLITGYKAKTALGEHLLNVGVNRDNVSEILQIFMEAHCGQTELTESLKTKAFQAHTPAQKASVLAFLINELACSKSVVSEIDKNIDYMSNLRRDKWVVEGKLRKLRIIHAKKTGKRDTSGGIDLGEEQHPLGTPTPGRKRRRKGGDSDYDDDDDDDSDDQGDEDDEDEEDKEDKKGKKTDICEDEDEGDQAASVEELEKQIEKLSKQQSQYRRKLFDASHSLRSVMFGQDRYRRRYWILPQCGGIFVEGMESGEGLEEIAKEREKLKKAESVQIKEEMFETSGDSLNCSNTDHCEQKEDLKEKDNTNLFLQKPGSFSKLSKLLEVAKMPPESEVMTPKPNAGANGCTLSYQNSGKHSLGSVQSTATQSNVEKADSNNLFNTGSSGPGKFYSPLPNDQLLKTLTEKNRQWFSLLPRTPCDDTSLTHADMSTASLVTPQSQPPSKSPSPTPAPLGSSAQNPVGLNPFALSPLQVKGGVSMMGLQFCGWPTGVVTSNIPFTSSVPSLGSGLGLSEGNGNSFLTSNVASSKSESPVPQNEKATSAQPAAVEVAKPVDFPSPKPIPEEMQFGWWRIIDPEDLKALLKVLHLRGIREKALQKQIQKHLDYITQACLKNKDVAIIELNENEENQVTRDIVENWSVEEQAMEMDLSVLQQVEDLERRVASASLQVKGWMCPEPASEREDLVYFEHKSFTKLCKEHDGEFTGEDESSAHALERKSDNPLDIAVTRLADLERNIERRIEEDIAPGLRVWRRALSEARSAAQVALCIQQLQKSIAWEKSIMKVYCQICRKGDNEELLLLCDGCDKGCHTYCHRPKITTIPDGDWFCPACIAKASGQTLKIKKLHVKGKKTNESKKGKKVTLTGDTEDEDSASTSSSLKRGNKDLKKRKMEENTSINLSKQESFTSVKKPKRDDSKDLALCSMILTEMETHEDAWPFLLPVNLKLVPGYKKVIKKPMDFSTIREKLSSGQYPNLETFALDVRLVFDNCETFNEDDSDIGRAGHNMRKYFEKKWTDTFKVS
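Complex of BAZ2B and biotin-H3K14Ac (50 nM apiece) forms over 30 min at RT, then faces library compounds up to 110 uM for another 30 min; AlphaScreen beads added, 20 min dark incubation, luminescence read.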
G9a inh – qHTS Assay for Inhibitors of Histone Lysine Methyltransferase G9a. Histone-lysine N-methyltransferase EHMT2 (Homo sapiens), Q96KQ7. G9a H3K9 monomethylation, AlphaScreen, 2 h. Potency, µM (titrated, usually from 102 µM), without a hit: at the highest dose activity, negative = inhibition, actives largely listed as inhibitors. 350,000 compounds, 8.8% hits. AID 504332, 2011; also: % is scaled to controls: 0 for no effect and ±100 for the full control effect; nearly all actives have a fitted effect of over 75% in size
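Compounds were preincubated with 20 nM G9a for 15 min, after which biotinylated H3K9 peptide (500 nM) and SAM (20 uM) started a 2 h room-temperature reaction. Monomethylated product was quantified by antibody-based AlphaScreen chemiluminescence.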
Sfp inh – qHTS Assay for Inhibitors of Bacillus subtilis Sfp phosphopantetheinyl transferase (PPTase); 4'-phosphopantetheinyl transferase ffp (Bacillus subtilis), Q9F4F7; Biochemical Sfp PPTase activity, qHTS; Potency, µM, without a hit: largest response in the series, negative = inhibition, actives largely listed as inhibitors; 310,000 compounds, 3.5% hits; AID 1490, 2009;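 also: the enzyme is Sfp with the accession as filed and its product quenches rhodamine fluorescence; 0% = enzyme reaction without inhibitor and -100% = no enzyme wells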
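With Hepes-Na pH 7.6 buffer containing 10 mM MgCl2, Sfp (15 nM) modified BHQ-2-YbbR (12.5 uM) using rhodamine-CoA (5 uM). Two reads 30 minutes apart at 525/598 nm yielded each well's rate.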
HP1b binding inh – HTS for Inhibitors of HP1-beta Chromodomain Interactions with Methylated Histone Tails; Chromobox protein homolog 1 (Homo sapiens), P83916; AlphaScreen HP1-beta / biotin-H3K9me3 peptide binding; Potency, µM (titrated, usually from 114 µM), without a hit: at the highest dose activity change, negative = inhibition, hits mostly inhibitors; 390,000 compounds, 0.56% hits; AID 540317, 2011; also: nearly all actives have a fitted effect of over 70% in size
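AlphaScreen: HP1-beta (50 nM) preformed 30 min with biotin-H3(1-18)K9me3 peptide (50 nM) in PBS pH 7.4, 0.01% Tween-20. Compound added for 30 min at RT, then streptavidin donor/nickel chelate acceptor beads (10 ug/mL) for 30 min.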
PLK1 PBD block – qHTS for Inhibitors of PLK1-PDB (polo-like kinase 1 - polo-box domain): Primary Screen; Plk1 PBD binding of FITC phosphopeptide, fluorescence polarization; 360,000 compounds, 2.8% hits; AID 720504, 2013; Serine/threonine-protein kinase PLK1 (Homo sapiens), P53350; Potency, µM, for the others: max response, negative = inhibition, hits mostly inhibitors; also: series mostly up to about 57 µM; % is scaled to controls: 0 for no effect and ±100 for the full control effect; nearly all actives have a fitted effect of over 65% in size
* marks the source's active call; other numbers are inactive results; ? = inconclusive; nt = no result shown; [ ] = dose if it differs, or a comment. Shown are actives, neighbours in structure and some others; about 12% of the full set was active somewhere. Calls follow the shape of the dose curve; as a rule, active = well fitted curve in the direction sought with a large enough effect; inconclusive = small, poorly fitted or top-dose-only effect, or another doubt; inactive = no such curve, though single readings can be large; an effect the other way counts as inactive or inconclusive. Potency is read from the fitted curve at half-maximal effect.

SMILES	JMJD2A Tudor inh	BAZ2B inh	G9a inh	Sfp inh	HP1b binding inh	PLK1 PBD block
O=C(CSc1nc(SCC(=O)NCc2ccccc2)n(-c2ccccc2)n1)NCc1ccccc1	-12.8%	2.9%	25.1µM*	-6.8%	27.8%	-10.3%
CC(C)c1cc2c(s1)c1cnn(Cc3ccccc3F)c(=O)c1n2C	-20.5%	nt	nt	nt	nt	nt
Cc1csc(=Nc2c(C)n(C)n(-c3ccccc3)c2=O)n1Cc1ccccc1	-24.0%	0.4%	-17.2%	2.5%	13.7%	4.6%
Cc1ccc(S(=O)(=O)N/N=C/c2cccn2-c2ccc(Cl)cc2)cc1	56.2µM*	-2.2%	110.5%[59 µM]	-9.3%	?	-2.9%
Cc1c(C(=O)O)cccc1-c1ccc(/C=N/n2cnnc2)o1	89.1µM*	79.4µM*	35.5µM*	5.6%	-5.6%	?
COc1ccc(-c2nc(N3CCN(C)CC3)sc2-c2ccc(OC)cc2)cc1	22.4µM*	28.2µM*	14.1µM*	?	50.1µM*	-1.0%
CC(=O)Oc1c(Sc2ccccc2[N+](=O)[O-])c(C)nn1C(C)(C)C	?	?	44.7µM*	9.2%	-18.2%	-27.3%
N#Cc1c(-c2ccc(C(F)(F)F)cc2)cc(-c2ccccc2)[nH]c1=S	-17.7%	0.0%	8.7%[59 µM]	-5.7%	10.3%	23.8µM*
CC(C)C[C@H](NC(=O)NCc1ccc(Cl)cc1)C(=O)O	-24.7%	2.0%	35.5µM*	14.7%	12.5%	-1.5%
Cc1cccc(NC(=O)C2CCC(CNS(=O)(=O)c3ccc4c(c3)CCCC(=O)N4)CC2)c1C (centres undefined)	-20.1%	-13.3%	-9.3%[59 µM]	nt	29.1%	nt
O=C(O)c1ccc(NC2=C(n3nnc4ccccc43)C(=O)c3ccccc3C2=O)cc1	-10.5%	-21.3%	?	6.8%	32.6%	-18.0%
COc1ccc(-c2noc(CSc3nnc(C)n3-c3ccc(OC)cc3)n2)cc1	-6.9%	-15.3%	0.8%[59 µM]	nt	31.2%	nt
COCCn1c(=O)[nH]c2cc(C(=O)NCCN3CCN(c4ccccc4)CC3)ccc2c1=O	-13.2%	2.2%	3.2%[2.33 µM]	13.1%	6.4%	-9.3%
COc1ccc(OC)c(NC(=O)CC2SC(=Nc3ccccc3)N(CCc3ccccn3)C2=O)c1 (centres undefined)	?	?	?	3.8%	6.0%	-23.8%
O=C(O)C1CCCCC1C(=O)Nc1cccc(Br)c1 (centres undefined)	25.1µM*	?	15.7%[2.33 µM]	nt	25.1µM*	-20.2%
COc1ccccc1-c1cc(C(=O)Nc2cccnc2Cl)no1	-7.7%	1.2%	-12.1%[59 µM]	18.5%	30.2%	-5.1%
COc1ccc(C(=O)CC2(O)C(=O)Nc3c(C)cccc32)c(OC)c1OC (centres undefined)	4.2%	8.1%	2.1%[59 µM]	nt	23.5%[57 µM]	nt
COc1ccc(CNc2ncc(-c3ccc(F)cc3)n2C)c2ccccc12	20µM*	50.1µM*	10µM*	-22.4%	?	6.5%
O=C(NCC1CCCO1)C(=O)N/N=C/c1ccccc1C(=O)O (centres undefined)	-15.8%[11.4 µM]	-34.3%	13.9%	3.6%	8.1%	26.7µM*
COc1ccc(S(=O)(=O)Nc2cccc(-c3ccc(N4CCCCCC4)nn3)c2)c(OC)c1	-28.1%	-14.0%	44.7µM*	?	14.2%	?
O=[N+]([O-])C(=C1SCCS1)C(=C(Cl)Cl)N1CCCCC1	35.5µM*	7.94µM*	6.31µM*	-4.1%	25.1µM*	0.1%
S=c1[nH]nc(Cc2cccs2)n1-c1ccccc1	7.94µM*	-31.9%	10.1%[0.501 µM]	7.8%	32.1%	-10.8%
Cn1c(CNC(=O)CCNC(=O)c2cccc(F)c2)cc(=O)n(C)c1=O	-7.8%	-3.5%	41.8%	16.5%	28.3%	-14.2%
COc1ccc(N2C(S)=C(C#N)C(=O)NC2c2ccco2)cc1 (centres undefined)	-16.0%	-29.7%	35.5µM*	28.2µM*	6.3%	?
Cn1c(-c2sccc2OCc2ccc(Cl)cc2Cl)n[nH]c1=S	-17.3%[11.4 µM]	?	3.16µM*	3.2%	-16.3%	26.7µM*
SMILES	JMJD2A Tudor inh	BAZ2B inh	G9a inh	Sfp inh	HP1b binding inh	PLK1 PBD block
COC(=O)C1=CN(c2ccccc2OC)C(N)=C(C#N)C1c1cccc([N+](=O)[O-])c1 (centres undefined)	nt	nt	nt	nt	nt	-12.1%
COc1ccc(OC)c(NC(=O)c2c(NCc3sccc3C)sc3c2CCCCC3)c1	?	?	?	nt	0.3%	nt
CC(CCN1CCOCC1)c1ccccc1 (centres undefined)	22.4µM*	?	11.2µM*	-17.4%	?	-7.6%
CCCn1c(=S)[nH]c2cc(C(=O)N3CCN(C(=O)OCC)CC3)ccc2c1=O	-2.3%	-18.0%	8.9%	-16.8%	54.3%	-2.9%
Cc1cc(-n2c(C)cc(C(=O)COc3ccc4ccc(=O)oc4c3)c2C)no1	-19.3%	-30.5%	56.6%[12.7 µM]	-15.1%	6.5%	-9.7%
Clc1cccc(-n2ncc3c(NCCC4=CCCCC4)ncnc32)c1	-7.0%	4.8%	-8.1%[59 µM]	nt	10.4%	nt
Cc1cc(NC(=O)c2ccoc2C)no1	-33.3%	-1.1%	5.01µM*	-27.1%	12.8%	?
CC(=O)Nc1ccc(-c2csc(NC(=O)Cc3ccccc3F)n2)cc1	-29.1%	-27.6%	39.8µM*	2.7%	-15.9%	-3.8%
CC(NCC(=O)NCCc1ccc(S(N)(=O)=O)cc1)c1ccc(F)cc1 (centres undefined)	1.4%	-24.4%	nt	11.5%	15.0%	-15.7%
Cc1c(N)cccc1[N+](=O)[O-]	-2.8%	-6.7%	-2.9%[0.501 µM]	nt	3.2%	-12.8%
CCn1nc(C)cc1-c1nnc(SCC(=O)Nc2ccccc2)n1CCCOC	2.8%	0.9%	nt	-4.3%	22.8%	4.5%
C#CCn1c(=NC(=O)c2cccs2)sc2cccc(OC)c21	-27.8%	-3.8%	-10.2%	79.4µM*	15.5%	-27.8%
c1ccc(CCSc2ncnc3nc[nH]c23)cc1	-15.2%	-1.0%	-1.6%	12.5%	24.8%	-8.0%
CCc1ccc(CNc2ccc(N3CCN(C(C)=O)CC3)cc2)cc1	?	39.8µM*	?	35.5µM*	-48.3%	-11.0%
O=C(Oc1coc(CSc2ncccn2)cc1=O)c1cccc([N+](=O)[O-])c1	-22.4%	-38.8%	56.2µM*	-0.9%	41.5%	?
COCC(=O)Nc1ccc(N2CCOCC2)c(S(=O)(=O)Nc2ccccc2OC)c1	-32.9%	nt	nt	nt	?	10.6µM*
CC(=O)Oc1ccc(NC(=O)Cc2ccccc2)c(C(=O)O)c1	-5.5%	?	70.8µM*	-7.3%	47.4%	2.5%
COc1ccc(-c2nc(SCC(=O)NCc3ccco3)c(-c3ccccc3)[nH]2)cc1OC	?	?	44.7µM*	?	-11.9%	-6.2%
C=CCOC(=O)C1=C(C)NC(=O)NC1c1cc(Cl)cc(Cl)c1OC (centres undefined)	-1.8%	4.0%	nt	-10.0%	14.2%	3.0%
O=C(NCC(c1cccnc1)N1CCc2ccccc2C1)C(=O)Nc1ccccc1 (centres undefined)	?	?	?	nt	-19.8%	nt
